# Only a selection was taken, and hits are over-represented in it overall.
# CendR NRP1 mod: NRP-1/CendR interaction modulation | O14786 | inhibition, % at 25 µM | FAM-RPARPAR peptide binding to NRP-1, fluorescence polarization | actives 0.85% (n = 360,000);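 active = inhibition or corrected inhibition above about 18%, plus a signal ratio from 0.5 to 1.5, limit read from the data, passing the limit was not always enough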
# ERp5 inh: inhibitors of human ERp5; ERp5 insulin aggregation, absorbance 650 nm, 90 min; inhibition, % at 9.99 µM; Q15084; actives 0.05% (n = 350,000);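 active = mean replicate inhibition above about 25%, with every replicate also reaching it, limit read from the data, passing the limit was not always enough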
# ARNT TACC3 PPI: disruptors of human ARNT/TACC3 interaction | inhibition, % at 9.99 µM | Q9Y6A5 | actives 0.66% (n = 390,000) | AlphaScreen His-ARNT PAS-B/GST-TACC3 binding, luminescence; TACC3 fragment carries E629A point mutation;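 active = mean inhibition of replicates at least 50% and at least half of replicates each reaching 50%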;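 note: 0% = complete ARNT plus TACC3 wells and 100% = ARNT alone without TACC3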
# ALR H2O2 inh: inhibitors of human sulfhydryl oxidase ALR. P55789. purified ALR, DTT oxidation, H2O2 HRP-luminol luminescence. inhibition, % (test concentration not listed). actives 3.8% (n = 290,000). AID 485317;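 active = mean replicate inhibition above about 79%, with every replicate also reaching it, limit read from the data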
# Target sequence (P55789 whole entry, looked up): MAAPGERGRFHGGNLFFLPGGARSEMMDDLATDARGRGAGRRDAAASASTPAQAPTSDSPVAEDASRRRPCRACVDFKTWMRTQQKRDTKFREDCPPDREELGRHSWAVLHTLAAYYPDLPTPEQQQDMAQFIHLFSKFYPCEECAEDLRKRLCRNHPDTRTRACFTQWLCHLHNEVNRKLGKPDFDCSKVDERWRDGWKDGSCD
# PDI turbidity: blocks human protein disulfide isomerase activity; inhibition, % at 10 µM; P07237; actives 0.052% (n = 350,000); PDI insulin aggregation turbidity, A650, 90 min; AID 588391;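 active = mean inhibition across replicates of 30% or more, whatever share of single replicates reach that level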
# PglD DTNB: blocks C. jejuni PglD acetyltransferase activity; purified PglD enzyme, DTNB colorimetric CoA detection; inhibition, % at 12.5 µM; actives 0.098% (n = 360,000); AID 602405; in the data active = inhibition above about 16%, passing the limit was not always enough
# Active calls of the source: *; ? = inconclusive; · = not tested or not shown; ! = a repeat was not active.
SMILES,CendR NRP1 mod,ERp5 inh,ARNT TACC3 PPI,ALR H2O2 inh,PDI turbidity,PglD DTNB
O=C(Nc1ccc(C(F)(F)F)cc1)N1[C@@H]2CNC[C@H]1C2c1ccc(-c2ccc(F)cc2)cc1 (stereo partly specified),·,-2,·,·,·,·
Cc1cc(C(=O)Nc2cccc3c2O[C@H](CN(C)Cc2ccc(Oc4ccccc4)cc2)[C@@H](C)CN([C@@H](C)CO)C3=O)n(C)n1,·,-9,·,·,·,9
CNC(=O)N(O)C1N(/N=C/c2ccc(N(C)C)cc2)C(=S)SC1(C)C (stereo unspecified),6,2,-2,99*,2,2
CC1CCN(C(=S)c2ccc(O)cc2)CC1,-6,·,18,96*,-18,0
COc1ccc2nc(NN=C(C)c3ccccn3)cc(C)c2c1,-1,6,70*,·,-1,·
COc1ccc(C2C3=C(CCCC3=O)Nc3nc(-c4cc(OC)c(OC)c(OC)c4)nn32)cc1OC (stereo unspecified),-2,·,24,-3,-5,2
CO[C@@H]1CC[C@@H]2CCN(C)C(=O)[C@@H](C)CN(C)C(=O)c3cc(C#N)ccc3OC[C@H]1O2,·,-1,-6,·,·,2
CC1CC(C)(C)NC(=S)N1CCC(=O)N1CCN(c2ccccc2)CC1 (stereo unspecified),6,-8,0,?,8,1
COC(=O)C[C@H]1C[C@H]2c3cc(NC(=O)Cc4ccncc4)ccc3O[C@H]2[C@H](CO)O1,·,61*,5,·,·,0
Cc1ccnc(SCC(=O)N2CCN(c3ccccc3)CC2)n1,3,·,2,98*,1,-4
O=C1CCCCN1CC(=O)N1CCCC(Nc2ccc(F)cc2)C1 (stereo unspecified),9,4,1,91*,-5,4
Cc1cc(C)n(-c2nnc(C)c(=O)[nH]2)n1,-5,-2,60*,-4,-7,-2
Cc1ccc(C(=O)N/C(=C\c2cccs2)C(=O)NCCCn2ccnc2)cc1C,2,·,71*,-6,7,4
COC(=O)CSC1=C(C#N)C(=O)NC(c2ccccc2)S1 (stereo unspecified),-12,·,-3,·,13,-2
N#CCC(=O)Nc1ccc(C(=O)OCC(=O)N(Cc2ccccc2)C2CCS(=O)(=O)C2)cc1 (stereo unspecified),1,-1,-7,100*,3,·
O=C(NN=C1CCCC1)c1n[nH]c2c1CCC2,5,1,·,4,-4,·
COc1cc(CNC(C)(C)CO)cc(Br)c1OCc1ccc(Cl)cc1,30*,·,4,-21,9,2
C[C@H](CO)N1C[C@H](C)[C@H](CN(C)Cc2ccc(Cl)c(Cl)c2)OCCCC[C@H](C)Oc2ccc(NS(=O)(=O)c3ccc(F)cc3)cc2C1=O,·,-1,·,·,·,4
O=C(Nc1nc(-c2ccccc2)cs1)C1COc2ccccc2O1 (stereo unspecified),18,·,·,-12,1,1
COc1ccc(S(=O)(=O)N2CCN(CCOc3ccc(Br)cc3)CC2)cc1OC,5,-3,-2,-4,4,-1
O=C(/C=C/c1ccco1)NC(=S)NNC(=O)c1ccco1,-16,1,29,98*,-3,-3
CN(C)CC(=O)N1[C@@H](C#N)[C@H](c2ccccc2-c2ccccc2F)[C@@H]1CO,·,-6,·,·,·,·
CN1CCN(C(=O)C[C@@H]2C[C@@H]3c4cc(NC(=O)Nc5ccc(C(F)(F)F)cc5)ccc4O[C@@H]3[C@@H](CO)O2)CC1,·,0,7,·,·,0
CCCOC(=O)c1ccc(NC(=O)CSC2=Nc3ccccc3C3CC=NN23)cc1 (stereo unspecified),-10,1,0,97*,-2,0
O=C(c1cccc(F)c1)N1CC(=O)N2[C@H](C1)[C@@H](c1ccc(C3=CCCC3)cc1)[C@@H]2CO,·,3,·,·,·,·
COc1ccc2nc(C)cc(Nc3ccc(N4CCN(C)CC4)cc3)c2c1,-2,1,4,96*,18,-8
c1ccc(-n2cnc3cc(NCc4ccncc4)ccc32)cc1,-2,·,5,99*,-25,0
COc1ccc(OC)c(/C=c2\sc3nc(-c4cccs4)nn3c2=O)c1,137,-9,2,-2,-3,-2
Nc1ccc2nc(SCC(=O)Nc3ccc(N4CCOCC4)c(Cl)c3)sc2c1,13,·,11,99*,-32,·
Cc1ccc(Nc2nnc(SCC(=O)NC(Cc3c[nH]c4ccccc34)C(=O)O)s2)cc1 (stereo unspecified),-9,-2,27,94*,1,-1

# Assay outcomes deposited in PubChem by several laboratories.
